The values below come from the supplement of paper PMC12067093, “Discovery and optimisation of a covalent ligand for TRIM25 and its application to targeted protein ubiquitination” (Chemical Science, 2025).

Targets with the largest changes are over-represented here; the source holds about 21,000 in all.

Compound in the assay: Cc1cc(ccc1-c1ccccc1)C(=O)N1CCCN(CC1)C(=O)CCl [compound 10]
The experiment in a line: probe-labelled cysteine peptide fold change vs DMSO (competition) (log2 fold change); higher = less target engagement (more negative = stronger competition). The settings on record: THP-1, incubation time: 4 h.
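Note: competitive profiling in live THP-1 cells: cysteine peptides tagged with an iodoacetamide desthiobiotin (IA-DTB) probe, intensity after compound treatment relative to DMSO-treated cells.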

Sequence of UniProt P45984 (P45984 whole entry, looked up): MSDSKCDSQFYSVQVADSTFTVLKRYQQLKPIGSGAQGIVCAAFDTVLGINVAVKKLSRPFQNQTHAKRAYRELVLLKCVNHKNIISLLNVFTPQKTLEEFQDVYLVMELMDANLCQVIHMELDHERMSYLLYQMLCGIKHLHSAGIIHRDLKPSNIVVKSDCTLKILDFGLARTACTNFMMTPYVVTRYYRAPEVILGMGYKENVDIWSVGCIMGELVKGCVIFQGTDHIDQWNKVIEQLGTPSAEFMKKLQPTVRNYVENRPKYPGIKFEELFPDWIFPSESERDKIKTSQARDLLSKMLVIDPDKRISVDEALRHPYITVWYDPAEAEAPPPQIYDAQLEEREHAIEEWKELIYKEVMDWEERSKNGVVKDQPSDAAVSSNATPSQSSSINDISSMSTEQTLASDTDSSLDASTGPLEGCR
Sequence of UniProt O75592 (O75592 whole entry, looked up): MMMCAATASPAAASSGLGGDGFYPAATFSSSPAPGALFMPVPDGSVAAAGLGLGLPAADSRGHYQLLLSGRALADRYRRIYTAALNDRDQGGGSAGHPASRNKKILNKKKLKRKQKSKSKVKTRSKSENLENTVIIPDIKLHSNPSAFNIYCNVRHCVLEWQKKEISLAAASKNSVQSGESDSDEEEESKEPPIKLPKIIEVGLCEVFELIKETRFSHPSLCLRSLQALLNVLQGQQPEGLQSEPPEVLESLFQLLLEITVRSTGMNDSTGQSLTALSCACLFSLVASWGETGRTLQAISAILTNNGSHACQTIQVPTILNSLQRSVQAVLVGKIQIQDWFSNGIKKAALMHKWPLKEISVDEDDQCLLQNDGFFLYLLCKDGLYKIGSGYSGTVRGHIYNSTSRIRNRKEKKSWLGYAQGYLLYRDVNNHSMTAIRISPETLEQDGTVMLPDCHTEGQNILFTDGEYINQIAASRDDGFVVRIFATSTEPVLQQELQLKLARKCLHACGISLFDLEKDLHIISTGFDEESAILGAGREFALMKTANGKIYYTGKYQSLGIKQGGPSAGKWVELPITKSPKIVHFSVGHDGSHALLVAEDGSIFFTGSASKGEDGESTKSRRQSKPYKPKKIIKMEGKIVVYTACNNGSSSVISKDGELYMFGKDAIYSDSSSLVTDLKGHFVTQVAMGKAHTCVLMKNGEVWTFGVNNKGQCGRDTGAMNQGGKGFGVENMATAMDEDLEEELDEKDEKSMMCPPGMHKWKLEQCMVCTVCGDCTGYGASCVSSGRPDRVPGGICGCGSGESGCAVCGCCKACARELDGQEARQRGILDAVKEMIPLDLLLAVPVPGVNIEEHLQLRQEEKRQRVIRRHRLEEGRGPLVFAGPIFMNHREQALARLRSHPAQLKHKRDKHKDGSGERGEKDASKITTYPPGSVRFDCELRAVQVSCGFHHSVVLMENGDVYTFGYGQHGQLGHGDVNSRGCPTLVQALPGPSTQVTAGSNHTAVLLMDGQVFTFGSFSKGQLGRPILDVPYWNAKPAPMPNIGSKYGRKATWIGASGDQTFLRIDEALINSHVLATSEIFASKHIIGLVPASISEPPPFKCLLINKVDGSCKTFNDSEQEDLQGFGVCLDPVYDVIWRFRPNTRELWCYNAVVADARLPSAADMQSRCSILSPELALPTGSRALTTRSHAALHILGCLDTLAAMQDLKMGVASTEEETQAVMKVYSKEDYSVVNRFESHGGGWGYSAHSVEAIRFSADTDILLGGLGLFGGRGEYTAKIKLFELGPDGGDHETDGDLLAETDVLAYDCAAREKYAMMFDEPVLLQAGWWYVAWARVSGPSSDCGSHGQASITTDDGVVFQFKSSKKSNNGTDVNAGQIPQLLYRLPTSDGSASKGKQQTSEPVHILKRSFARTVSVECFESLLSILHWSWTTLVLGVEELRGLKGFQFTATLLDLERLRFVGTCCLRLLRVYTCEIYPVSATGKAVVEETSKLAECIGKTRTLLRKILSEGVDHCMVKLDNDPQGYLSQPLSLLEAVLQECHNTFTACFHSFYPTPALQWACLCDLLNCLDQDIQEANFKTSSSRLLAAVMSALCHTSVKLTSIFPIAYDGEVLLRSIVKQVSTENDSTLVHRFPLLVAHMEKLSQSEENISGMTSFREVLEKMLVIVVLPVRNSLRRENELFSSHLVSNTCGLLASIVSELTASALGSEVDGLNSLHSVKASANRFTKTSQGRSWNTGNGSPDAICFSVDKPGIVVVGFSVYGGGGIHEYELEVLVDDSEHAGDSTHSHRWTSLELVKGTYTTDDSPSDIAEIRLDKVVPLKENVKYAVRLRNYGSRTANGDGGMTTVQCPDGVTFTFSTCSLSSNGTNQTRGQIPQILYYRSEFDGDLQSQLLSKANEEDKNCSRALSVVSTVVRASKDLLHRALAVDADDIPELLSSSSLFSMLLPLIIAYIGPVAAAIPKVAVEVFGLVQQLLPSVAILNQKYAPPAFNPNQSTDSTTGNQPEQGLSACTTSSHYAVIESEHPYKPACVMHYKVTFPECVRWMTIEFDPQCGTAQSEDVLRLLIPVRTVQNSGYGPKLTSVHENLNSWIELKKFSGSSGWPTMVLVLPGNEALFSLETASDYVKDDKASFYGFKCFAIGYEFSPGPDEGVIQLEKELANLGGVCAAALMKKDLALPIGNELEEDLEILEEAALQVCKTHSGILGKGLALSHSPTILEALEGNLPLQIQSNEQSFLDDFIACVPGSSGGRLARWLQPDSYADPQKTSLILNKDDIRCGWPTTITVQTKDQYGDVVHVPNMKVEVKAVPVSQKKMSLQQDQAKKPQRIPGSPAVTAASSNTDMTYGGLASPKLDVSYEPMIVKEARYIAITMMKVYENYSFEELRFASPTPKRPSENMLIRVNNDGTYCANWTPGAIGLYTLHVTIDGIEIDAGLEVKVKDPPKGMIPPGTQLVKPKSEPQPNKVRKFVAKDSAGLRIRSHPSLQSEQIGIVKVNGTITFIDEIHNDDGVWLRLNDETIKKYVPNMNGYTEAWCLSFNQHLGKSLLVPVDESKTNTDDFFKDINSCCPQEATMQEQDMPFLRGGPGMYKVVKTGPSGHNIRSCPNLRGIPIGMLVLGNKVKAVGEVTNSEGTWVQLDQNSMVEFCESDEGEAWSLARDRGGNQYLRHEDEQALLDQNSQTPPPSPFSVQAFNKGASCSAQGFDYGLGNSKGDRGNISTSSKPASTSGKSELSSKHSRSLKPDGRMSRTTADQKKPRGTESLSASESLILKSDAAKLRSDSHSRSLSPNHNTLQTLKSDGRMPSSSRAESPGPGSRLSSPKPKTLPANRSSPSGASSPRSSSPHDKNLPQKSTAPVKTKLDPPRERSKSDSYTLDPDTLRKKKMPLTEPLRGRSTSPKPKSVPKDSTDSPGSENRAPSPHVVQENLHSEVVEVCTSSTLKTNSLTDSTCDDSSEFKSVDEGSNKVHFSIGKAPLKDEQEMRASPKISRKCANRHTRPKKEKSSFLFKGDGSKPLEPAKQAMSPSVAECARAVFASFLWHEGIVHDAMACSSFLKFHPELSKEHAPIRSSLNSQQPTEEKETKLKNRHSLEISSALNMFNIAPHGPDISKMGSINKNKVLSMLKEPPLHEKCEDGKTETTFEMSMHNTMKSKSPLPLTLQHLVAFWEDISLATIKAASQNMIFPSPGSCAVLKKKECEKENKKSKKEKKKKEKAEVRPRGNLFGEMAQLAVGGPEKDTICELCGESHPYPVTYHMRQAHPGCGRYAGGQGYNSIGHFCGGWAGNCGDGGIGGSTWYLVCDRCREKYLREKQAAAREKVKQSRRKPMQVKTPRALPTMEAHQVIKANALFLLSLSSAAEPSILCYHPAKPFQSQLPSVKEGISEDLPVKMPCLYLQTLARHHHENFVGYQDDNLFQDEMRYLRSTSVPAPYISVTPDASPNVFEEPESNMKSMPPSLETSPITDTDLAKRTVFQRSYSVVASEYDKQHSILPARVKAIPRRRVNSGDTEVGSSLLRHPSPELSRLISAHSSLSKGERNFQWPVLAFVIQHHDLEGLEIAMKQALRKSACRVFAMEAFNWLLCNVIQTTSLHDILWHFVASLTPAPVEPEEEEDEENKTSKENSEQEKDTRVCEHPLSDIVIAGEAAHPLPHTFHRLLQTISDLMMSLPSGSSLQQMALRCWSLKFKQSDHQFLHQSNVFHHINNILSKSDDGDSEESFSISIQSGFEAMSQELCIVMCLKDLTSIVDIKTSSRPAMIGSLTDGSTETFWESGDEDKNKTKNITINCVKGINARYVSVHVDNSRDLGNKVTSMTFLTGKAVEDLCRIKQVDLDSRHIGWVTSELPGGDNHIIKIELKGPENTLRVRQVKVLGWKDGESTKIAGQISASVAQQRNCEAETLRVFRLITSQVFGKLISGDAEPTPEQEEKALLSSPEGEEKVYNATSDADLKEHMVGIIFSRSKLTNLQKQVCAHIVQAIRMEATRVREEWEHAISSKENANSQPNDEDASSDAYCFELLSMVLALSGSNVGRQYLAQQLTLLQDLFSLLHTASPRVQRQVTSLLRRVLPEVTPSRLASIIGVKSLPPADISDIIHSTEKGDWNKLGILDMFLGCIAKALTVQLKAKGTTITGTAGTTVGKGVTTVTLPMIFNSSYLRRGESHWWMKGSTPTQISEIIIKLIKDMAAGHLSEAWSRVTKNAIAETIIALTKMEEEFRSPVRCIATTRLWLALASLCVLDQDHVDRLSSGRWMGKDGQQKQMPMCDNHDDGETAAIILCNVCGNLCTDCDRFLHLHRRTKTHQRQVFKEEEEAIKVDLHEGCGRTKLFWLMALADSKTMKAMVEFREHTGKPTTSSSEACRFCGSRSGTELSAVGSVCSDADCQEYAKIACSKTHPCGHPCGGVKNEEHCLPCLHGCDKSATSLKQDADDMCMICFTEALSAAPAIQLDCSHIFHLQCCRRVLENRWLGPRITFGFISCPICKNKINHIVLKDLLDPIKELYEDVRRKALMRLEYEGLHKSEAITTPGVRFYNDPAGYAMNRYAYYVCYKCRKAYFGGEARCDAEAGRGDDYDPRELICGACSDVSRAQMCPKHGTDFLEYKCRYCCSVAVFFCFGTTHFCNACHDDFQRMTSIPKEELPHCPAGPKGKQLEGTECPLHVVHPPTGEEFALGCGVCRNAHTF

As to “LRPPRC_P42704_571_YCQEPR (UniProt P42704)”, the “probe-labelled cysteine peptide fold change” value runs as follows: (10 µM) 0.261; (50 µM) 0.6.

Turning to “LRCH4_O75427_283_GSALGDLAPSRPPSFSPCPAEDLFPGHR (UniProt O75427)”, the “probe-labelled cysteine peptide fold change” value reads like this: (10 µM) -1.16; (50 µM) -1.33.

As to “LIMS1_P48059_281_AWCVNCFACSTCNTK (UniProt P48059)”, the “probe-labelled cysteine peptide fold change” value came to 0.00276 (10 µM) and 0.175 (50 µM).

As for “METAP2_P50579_263_IIDCAFTVTFNPK (UniProt P50579)”, the “probe-labelled cysteine peptide fold change” value was 0.171 (10 µM) and 0.0277 (50 µM).

For “MSH6_P52701_687_SELALSALGGCVFYLK (UniProt P52701)”, the “probe-labelled cysteine peptide fold change” value is, setting by setting: (10 µM) 0.05; (50 µM) 0.296.

Take “LIMD1_Q9UGP4_401_LSPTSLVHPVMSTLPELSCK (UniProt Q9UGP4)”: the “probe-labelled cysteine peptide fold change” value is, setting by setting: (10 µM) -0.0884; (50 µM) -0.436.

With “MLST8_Q9BVC4_34_FWQAHSGICTR (UniProt Q9BVC4)”, the “probe-labelled cysteine peptide fold change” value by setting is: (10 µM) -0.182; (50 µM) 0.0338.

For the target “MATR3_P43243_230_CRDDSFFGETSHNYHK (UniProt P43243)”, the “probe-labelled cysteine peptide fold change” value was 0.00308 (10 µM) and -0.311 (50 µM).

Regarding “MFSD14A_Q96MC6_465_HCGSHSHPHNTQAPGEAK (UniProt Q96MC6)”, the “probe-labelled cysteine peptide fold change” value (10 µM) was -0.39 and the “probe-labelled cysteine peptide fold change” value (50 µM) is -1.11.

In the case of “MCM2_P49736_406_DAILLADLVDSCK (UniProt P49736)”, the “probe-labelled cysteine peptide fold change” value was -0.0605 (10 µM) and 0.3 (50 µM).

Regarding “MAPK9_P45984_177_TACTNFMMTPYVVTR (UniProt P45984)”, the “probe-labelled cysteine peptide fold change” value is -0.494 (10 µM) and -1.64 (50 µM).

Turning to “MRC2_Q9UBG0_1234_TTSCDTK (UniProt Q9UBG0)”, the “probe-labelled cysteine peptide fold change” value by setting is: (10 µM) -0.27; (50 µM) -0.499.

Take “MYBL2_P10244_147_SCWTEEEDRIICEAHK (UniProt P10244)”: the “probe-labelled cysteine peptide fold change” value runs as follows: (10 µM) 0.166; (50 µM) -0.335.

As to “MSTO1_Q9BUK6_347_LCSSPVSMVHLADMLSFCGK (UniProt Q9BUK6)”, the “probe-labelled cysteine peptide fold change” value by setting is: (10 µM) 0.0999; (50 µM) 0.248.

In the case of “MAP2K2_P36507_384_SEVEEVDFAGWLCK (UniProt P36507)”, the “probe-labelled cysteine peptide fold change” value (10 µM) was found to be 0.0856 and the “probe-labelled cysteine peptide fold change” value (50 µM) stood at 0.0969.

In the case of “LIMS3_P0CW19-2_136_YCEHDFQMLFAPCCHQCGEFIIGR<|>LIMS1_P48059_74_YCEHDFQMLFAPCCHQCGEFIIGR (UniProt P48059+P0CW19)”, the “probe-labelled cysteine peptide fold change” value runs as follows: (10 µM) 0.212; (50 µM) 0.138.

Turning to “MTA3_Q9BTC8_109_CSVALLNETESVLSYLDK (UniProt Q9BTC8)”, the “probe-labelled cysteine peptide fold change” value reads like this: (10 µM) 0.791; (50 µM) 0.971.

On to “MYADM_Q96S97_279_SRDVSCSR (UniProt Q96S97)”, for which the “probe-labelled cysteine peptide fold change” value reads like this: (10 µM) 1.07; (50 µM) 1.22.

With “LYSMD2_Q8IV50_106_LFTNDCIFLK (UniProt Q8IV50)”, the “probe-labelled cysteine peptide fold change” value is -0.192 (10 µM) and -1.77 (50 µM).

As to “MYBBP1A_Q9BQG0_890_RYCHDLGER (UniProt Q9BQG0)”, the “probe-labelled cysteine peptide fold change” value is, setting by setting: (10 µM) 0.104; (50 µM) 0.125.

Turning to “MSTO1_Q9BUK6_232_LHFYVEECDYLQGFQILCDLHDGFSGVGAK (UniProt Q9BUK6)”, the “probe-labelled cysteine peptide fold change” value was determined as 0.444 (10 µM) and 1.33 (50 µM).

Consider “LUC7L3_O95232_40+43_YYLCGFCPAELFTNTR (UniProt O95232)”, for which the “probe-labelled cysteine peptide fold change” value reads like this: (10 µM) 0.232; (50 µM) -0.733.

“MCU_Q8NE86_191_TLVQQLYTTLCIEQHQLNK (UniProt Q8NE86)”: the “probe-labelled cysteine peptide fold change” value (10 µM) came out at 0.0411 and the “probe-labelled cysteine peptide fold change” value (50 µM) was -0.0406.

As to “LRRFIP1_Q32MZ4_456_CMVEVPQELETSTGHSLEK (UniProt Q32MZ4)”, the “probe-labelled cysteine peptide fold change” value was -0.167 (10 µM) and -0.23 (50 µM).

Regarding “MEFV_O15553_375_KSPGSLSPQPLPQCK (UniProt O15553)”, the “probe-labelled cysteine peptide fold change” value runs as follows: (10 µM) -0.229; (50 µM) -1.2.

On to “MAP4K1_Q92918_335_SSSLGIPDADCCR (UniProt Q92918)”, for which the “probe-labelled cysteine peptide fold change” value reads like this: (10 µM) -0.294; (50 µM) -1.09.

As to “MYD88_Q99836_168_FDAFICYCPSDIQFVQEMIR (UniProt Q99836)”, the “probe-labelled cysteine peptide fold change” value reads like this: (10 µM) 0.412; (50 µM) -1.05.

As for “MCM4_P33991_328_IAEPSVCGR (UniProt P33991)”, the “probe-labelled cysteine peptide fold change” value by setting is: (10 µM) 0.0169; (50 µM) -0.0125.

For “MACF1_Q9UPN3_5309_DCDVQGLEHDMEEINAR (UniProt Q9UPN3)”, the “probe-labelled cysteine peptide fold change” value by setting is: (10 µM) 0.0885; (50 µM) 0.126.

“MTMR14_Q8NCE2_131_FVCPVILFK (UniProt Q8NCE2)”: the “probe-labelled cysteine peptide fold change” value is, setting by setting: (10 µM) -0.00849; (50 µM) -0.0865.

As to “MCRS1_Q96EZ8_84_CSGSEPSSSEK (UniProt Q96EZ8)”, the “probe-labelled cysteine peptide fold change” value (10 µM) was -0.0254 and the “probe-labelled cysteine peptide fold change” value (50 µM) was -0.104.

In the case of “MCM6_Q14566_158_THPVHPELVSGTFLCLDCQTVIRDVEQQFK (UniProt Q14566)”, the “probe-labelled cysteine peptide fold change” value is 0.0358 (10 µM) and -0.522 (50 µM).

In the case of “MYCBP2_O75592_3263_QAHPGCGR (UniProt O75592)”, the “probe-labelled cysteine peptide fold change” value was 0.0855 (10 µM) and 0.00399 (50 µM).

Regarding “MTMR6_Q9Y217_214_CLEDEHLLQAISK (UniProt Q9Y217)”, the “probe-labelled cysteine peptide fold change” value reads like this: (10 µM) -0.103; (50 µM) -0.217.

As to “MCCC2_Q9HCC0_267_AATGEEVSAEDLGGADLHCRK (UniProt Q9HCC0)”, the “probe-labelled cysteine peptide fold change” value (10 µM) is -0.591 and the “probe-labelled cysteine peptide fold change” value (50 µM) is -1.49.

For “MTREX_P42285_430_KMVEEVFSNAIDCLSDEDK (UniProt P42285)”, the “probe-labelled cysteine peptide fold change” value runs as follows: (10 µM) -0.306; (50 µM) -0.485.

Consider “MGMT_P16455_145_GNPVPILIPCHR (UniProt P16455)”, for which the “probe-labelled cysteine peptide fold change” value is -1.04 (10 µM) and -1.29 (50 µM).

As for “MRPL44_Q9H9J2_96_TAFVNSCYIK (UniProt Q9H9J2)”, the “probe-labelled cysteine peptide fold change” value by setting is: (10 µM) -0.0364; (50 µM) -0.21.
